Bioassay records: PubChem BioAssay, National Center for Advancing Translational Sciences (NCATS)
TGFb SMAD3 inh = TGF-b pathway inhibition; HepG2 CAGA-GFP TGF-b/SMAD3 reporter, GFP fluorescence, 18 h; TGF-beta stimulated, 500 pg/mL final; 410,000 compounds, 1.2% hits; Potency, µM (doses to about 46.1 µM), most hits filed as inhibitors; further: nearly all actives have a fitted effect of over 65% in size
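Read-out: total well GFP (ex488/em500-530) summed from mean per-cell fluorescence. Cells: HEPG2 CAGA-GFP, 1% FBS DMEM, 18 h at 37 degrees C with 500 pg/mL final TGF-beta. Unstimulated wells served as the full-inhibition control; stimulated DMSO wells = 0%.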
DT40 TDP1 no CPT = qHTS for Inhibitors of human tyrosyl-DNA phosphodiesterase 1 (TDP1): qHTS in cells in absence of CPT | DT40 Tdp1-/- hTDP1 cells, no CPT, ATP luminescence, 48 h | Potency, µM (top dose mostly 46.2 µM), actives largely listed as inhibitors | 420,000 compounds, 15% hits | AID 686978, 2013; further: nearly all actives have a fitted effect of over 55% in size
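No-CPT arm: Tdp1-/-;hTDP1 DT40 cells (400/well) plus compounds, incubated ≥48 hr at 37 °C. Readout CellTiter-Glo luminescence.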
HT1080-NT tox = kills 2HG-producing HT-1080-NT fibrosarcoma cells. HT-1080-NT fibrosarcoma viability, CellTiter-Glo ATP luminescence, 48 h. Potency, µM (titrated, usually from 46.1 µM), actives largely listed as cytotoxic. 360,000 compounds, 1.6% hits;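 further: NT is the 2HG producing partner of a matched IDH1 knockdown line; nearly all actives have a fitted effect of over 55% in size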
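Luminescent CellTiter-Glo readout after 48 hours of compound exposure at 37 degrees C defined viability of HT-1080-NT cells. Activity was normalized to DMSO wells and cell-free media wells; concentration-response curves were fitted and assigned curve classes.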
HepG2 viability = kills HepG2 cells in TGF-b inhibitor counter-screen. HepG2 CAGA-GFP viability, ATP luminescence, 18 h. Potency, µM (series often up to 46.1 µM), most hits filed as cytotoxic. 410,000 compounds, 0.76% hits. AID 588856
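CellTiter-Glo luminescence gave cytotoxicity after 18 hours at 37 degrees C. The cells were HepG2 CAGA-GFP in 1% FBS DMEM, stimulated with 500 pg/mL TGF-beta after compound addition. %Activity was normalised to no-cell wells (complete cell-killing) and DMSO (no toxicity), and curves were fitted and classified.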
HT1080 IDH1KD tx = toxicity to HT-1080 IDH1 knockdown cells (counter line). HT-1080 IDH1 knockdown viability, ATP luminescence, 48 h. Potency, µM (top dose mostly 46.1 µM), usual class: cytotoxic. 360,000 compounds, 2% hits
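IDH1KD HT-1080 cells, 750/well, RPMI + 5% FBS; compound pinned after 2 h settling; 48 h, 37 °C; CellTiter-Glo luminescence; % activity normalised to DMSO and no-cell wells; curves fitted, classed by r2 and efficacy.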
TDP1 cell CPT = growth inhibition of DT40 Tdp1-/-;hTDP1 cells with camptothecin (screen for TDP1 inhibitors); chicken DT40 Tdp1-/-;hTDP1 cells + 20 nM CPT, ATP luminescence, 48 h; Potency, µM (doses to about 46.2 µM), hits mostly inhibitors; 420,000 compounds, 12% hits; AID 686979; further: nearly all actives have a fitted effect of over 55% in size
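Cell growth measured by CellTiter-Glo luminescence after a minimum 48 h, 37 C compound exposure with 20 nM CPT in Tdp1-knockout DT40 cells stably expressing hTDP1, seeded 400/well; qHTS titration format.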
A number is an active result; i = inactive; ? = inconclusive; nt = not tested or not shown; [ ] = another dose, or the depositor's remark. Rows were chosen to be rich in hits. Some 17% of all compounds tested hit in one or more screens of this group. The call rests on the fitted dose curve; in most records, active means well fitted curve in the direction sought with a large enough effect; inconclusive means small, poorly fitted or top-dose-only effect, or another doubt; inactive means no such curve, though single readings can be large; an effect the other way counts as inactive or inconclusive.

SMILES	TGFb SMAD3 inh	DT40 TDP1 no CPT	HT1080-NT tox	HepG2 viability	HT1080 IDH1KD tx	TDP1 cell CPT
CCC(CC)=NNc1cccc([N+](=O)[O-])c1	i	i	i	i	?	i
COc1ccc(CCn2c(C)cc(C(=O)CN3C(=O)C(=O)N(Cc4ccco4)C3=O)c2C)cc1	i	9.2µM	?	i	?	13µM
COc1ccc2cc(C(=O)C3CCCN(Cc4cccc(C)n4)C3)ccc2c1 (centres undefined)	?	8.2µM	?	i	23µM	2.6µM
COc1ccc(-c2cn3c(n2)sc2cc(C(=O)NCc4cccc(F)c4)ccc23)cc1	i	?	nt	i	nt	?
Fc1ccc(F)c(Nc2c3c(nc4ccc(Cl)cc24)CCC3)c1	?	?	nt	18µM	nt	16µM
OC(COc1ccccc1)CN1CCCCC1 (centres undefined)	i	i	i	i	i	i
CC1(C)Cc2[nH]c(=S)c(C#N)cc2CO1	i	i	i	i	i	i
COc1cccc(-c2cnc3c(NC=O)cc(-c4ccc(N(C)C)cc4)cn23)c1	?	8.2µM	?	i	18µM	15µM
Cc1cc2c(=Cc3ccc(N(C)C)cc3)c3ccccc3n2[n+]1C	6.3µM	0.46µM	15µM	i	4.6µM	0.52µM
OCCN1CCN(c2ncnc3c2ncn3[C@H]2CN(Cc3ccncc3)C[C@@H](CO)O2)CC1	i	i	i	i	i	i
CCN(CC)CCOC(=O)c1ccc(N)cc1	i	i	i	i	i	i
Cc1ccc(S(=O)(=O)c2cccc(S(=O)(=O)N3CCOCC3)c2)cc1S(=O)(=O)N1CCOCC1	i	?	i	i	i	i
COc1ccc(N(Cc2cc3cc(OC)ccc3[nH]c2=O)C(=O)c2cccnc2)cc1	i	23µM	i	i	i[9.24 µM]	16µM
COc1ccc(C(CNC(=O)c2ccc(F)cc2)N2CCCC2)cc1 (centres undefined)	i	i	nt	i	nt	i
CCOC(=O)CC(NC(=O)CCc1c(C)nc2c(-c3ccccc3)c(C)nn2c1C)c1ccc(OC(C)C)cc1 (centres undefined)	16µM	?	nt	i	nt	?
CCc1ccc2[nH]c(=O)c(CN(CC3CCCO3)C(=S)NCc3ccco3)cc2c1 (centres undefined)	?	?	i	i	i	20.6µM
Cc1nnc(SCC(=O)N(CCC#N)c2ccc3c(c2)OCCO3)s1	i	i	i	i	i	i
COc1ccccc1N(C(=O)CNC(=O)c1ccco1)C(C(=O)NCC1CCCO1)c1ccccc1 (centres undefined)	i	i	i	i	i	i
COc1ccc(C[C@H]2CN3C(=NC[C@H]3Cc3ccccc3)N2CCNC(=O)c2ccc(C)c(Br)c2)cc1	?	15µM	i	i	?	21µM
CC1(C(=O)NCc2cccc(Cl)c2)Cc2c(-c3ccc4c(c3)OCO4)ccnc2O1 (centres undefined)	?	16µM	?	i	?	26µM
Cc1ccc(C(=O)Sc2cccccc2=O)cc1	0.891µM	0.517µM	?	1.41µM	1.64µM	0.731µM
O=C1CCCN1CCC(=O)N1CCCC(N2CCN(c3ccccc3F)CC2)C1 (centres undefined)	i	i	i	i	i	i
Cc1ccc(C(=O)Nc2ccc(C(=O)OCc3cc(=O)n4c5c(sc4n3)CCCC5)cc2)cc1	?	i	nt	i	nt	?
CCOc1ccccc1N1CC(C(=O)Nc2cc(S(=O)(=O)N3CCOCC3)ccc2OC(C)C)CC1=O (centres undefined)	i	?	i	i	i	?
CC(C)OCCCNC(=O)C(Cc1ccccc1)NS(=O)(=O)c1ccc2c(c1)CCC(=O)N2 (centres undefined)	i	i	i	i	i	i
SMILES	TGFb SMAD3 inh	DT40 TDP1 no CPT	HT1080-NT tox	HepG2 viability	HT1080 IDH1KD tx	TDP1 cell CPT
Cc1ccc(NC(=O)COc2ccccc2C(N)=O)cc1S(=O)(=O)N1CCCCCC1	?	3.7µM	i	i	i	4.1µM
COCCNC(=O)C(=O)Nc1ccc2c(c1)N(S(=O)(=O)c1cccs1)CCC2	i	1.5µM	?	i	6.5µM	1.8µM
CC1(C)Cc2ccccc2C(/C(=N\Nc2cccc(Cl)c2)C(N)=O)=N1	?	?	21µM	i	21µM	?
CCCCn1c(N)c(N(CCC(C)C)C(=O)c2oc3ccc(OCC)cc3c2C)c(=O)[nH]c1=O	i	?	i	i	i	?
CCOc1ccc(C(=O)CC(NCc2cccs2)C(=O)O)cc1 (centres undefined)	i	16.4µM	i	i	?	8.2µM
COc1ccc(N2CCN(C(CNC(=O)c3c(F)cccc3F)c3ccc4c(c3)OCO4)CC2)cc1 (centres undefined)	i	16.4µM	nt	i	nt	?
CCc1ccccc1NC(=O)N1CC(CC)Oc2ccc(Cl)cc21 (centres undefined)	i	?	nt	i	nt	21µM
O=C(NCCc1ccccc1Cl)c1ccc(Cn2c(=O)c3cccn3c3cccnc32)cc1	?	10µM	nt	10µM	nt	10µM
COc1cc(C(=O)Oc2c(OC)cc(C(=S)N3CCOCC3)cc2OC)cc(OC)c1OC	i	i	i	i	i	i
COc1cc(OC)c(OC)cc1CN1CCC(n2cc(C(=O)N3CCCCC3)nn2)CC1	nt	i	nt	nt	nt	i[9.04 µM]
Cc1cc(C(=O)CN2C(=O)C(=O)N(C3CCCC3)C2=O)c(C)n1CCc1ccc(F)cc1	i	?	i	i	i	18µM
CC(C)CC(=O)Nc1ccnn1C1CCN(C(=O)c2ccc(Cl)cc2F)CC1	i	?	i	i	i	?
CCOC(=O)C(C)Sc1nc(-c2ccccn2)ncc1OC (centres undefined)	?	5.8µM	i	i	i	2.9µM
Cc1cc(-c2ccccc2)nc(N/N=C/c2ccccc2)n1	?	23.1µM	i	i	i	20.6µM
COc1ccccc1C(=O)NCCC(=O)Nc1ccc(S(=O)(=O)N2CCC(C)CC2)cc1	i	i	i	i	i	?
Cc1oc(-c2ccc(Cl)cc2)nc1CN1CCCC(C(=O)NC2CC2)C1 (centres undefined)	i	10µM	i	i	i	16µM
COc1cc(Cn2c(-c3ccc(O)c(OC)c3)nc3ccccc32)ccc1O	i	?	i	i	i	i
COc1ccc(CCN(C)C(=O)c2cnn(-c3nccc(-c4ccc(C)o4)n3)c2C)cc1OC	nt	i	nt	nt	nt	i[9.04 µM]
O=C(CCC(=O)N/N=C/c1c[nH]c2ccccc12)NCc1ccccc1	i	i	i	i	?	i
